Bioassay records (PubChem BioAssay)
Sampled rows, rich in hits. Any-hit rate of the full collection: about 12%.
TDP1 block = TDP1 (human) enzyme inhibition; Q9NUW8; recombinant TDP1, AlphaScreen DNA substrate cleavage; Potency, µM (series often up to 130 µM), without a hit: at the top dose activity change, negative = inhibition, most hits filed as inhibitors; actives 0.28% (n = 350,000); further: potency means the concentration at half of the fitted maximal effect; on the % scale 0 is the no-effect control and ±100 the full control effect; nearly all actives have a fitted effect of over 40% in size
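Tdp1 1 nM final; 15 min RT w/ cpd; substrate 15 nM, 5 min; beads 10 ug/ml, 10 min; AlphaScreen read. Neg ctrl: no enzyme.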
HP1b chromo inh = inhibitors of HP1-beta chromodomain binding to methylated histone tails. AlphaScreen HP1-beta / biotin-H3K9me3 peptide binding. Potency, µM (doses to about 114 µM), without a hit: top-dose activity change, negative = inhibition, hits mostly inhibitors. AID 540317. actives 0.56% (n = 390,000); further: potency means the concentration at half of the fitted maximal effect; nearly all actives have a fitted effect of over 70% in size
Target sequence (P83916 whole entry, looked up): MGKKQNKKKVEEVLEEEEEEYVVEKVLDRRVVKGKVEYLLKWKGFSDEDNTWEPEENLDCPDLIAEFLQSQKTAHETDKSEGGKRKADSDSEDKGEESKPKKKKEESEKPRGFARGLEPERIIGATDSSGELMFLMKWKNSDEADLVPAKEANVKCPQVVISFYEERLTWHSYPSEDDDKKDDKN
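AlphaScreen: HP1-beta (50 nM) preformed 30 min with biotin-H3(1-18)K9me3 peptide (50 nM) in PBS pH 7.4, 0.01% Tween-20. Compound added for 30 min at RT, then streptavidin donor/nickel chelate acceptor beads (10 ug/mL) for 30 min.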
Sfp PPTase inh = inhibitors of Bacillus subtilis Sfp phosphopantetheinyl transferase. Q9F4F7. actives 3.5% (n = 310,000). Biochemical Sfp PPTase activity, qHTS. Potency, µM, for inactives: largest response in the series, negative = inhibition, hits mostly inhibitors;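 further: the enzyme is Sfp with the accession as filed and its product quenches rhodamine fluorescence; potency means the concentration at half of the fitted maximal effect; 0% = enzyme reaction without inhibitor and -100% = no enzyme wells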
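Reaction rates are the 30-min fluorescence difference (ex 525, em 598 nm) in wells containing 15 nM Sfp, 5 uM rhodamine-CoA and 12.5 uM BHQ-2-YbbR at pH 7.6 with 10 mM MgCl2.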
BAZ2B block = blocks human BAZ2B; Potency, µM (top dose mostly 114 µM), for inactives: top-dose activity change, negative = inhibition, actives largely listed as inhibitors; AID 504333; AlphaScreen BAZ2B-H3K14Ac peptide displacement; Q9UIF8; actives 4.4% (n = 360,000); further: potency means the concentration at half of the fitted maximal effect; on the % scale 0 is the no-effect control and ±100 the full control effect; nearly all actives have a fitted effect of over 60% in size
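AlphaScreen luminescence quantifies BAZ2B engagement of H3K14Ac peptide; the protein and biotinylated peptide are both at 50 nM final, buffer PBS pH 7.4 with 0.01% Tween-20, all steps at room temperature.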
JMJD2A Tudor = JMJD2A Tudor domain (human) inhibition. O75164. AlphaScreen JMJD2A-Tudor / H3K4me3 peptide binding. Potency, µM (doses to about 114 µM), without a hit: top-dose activity change, negative = inhibition, hits mostly inhibitors. actives 4.4% (n = 390,000); further: potency means the concentration at half of the fitted maximal effect; on the % scale 0 is the no-effect control and ±100 the full control effect; nearly all actives have a fitted effect of over 50% in size
G9a inh-1 = inhibitors of human histone lysine methyltransferase G9a | Q96KQ7 | G9a H3K9 monomethylation, AlphaScreen, 2 h | Potency, µM (top dose mostly 102 µM), for inactives: top-dose activity, negative = inhibition, actives largely listed as inhibitors | actives 8.8% (n = 350,000) | AID 504332; further: potency means the concentration at half of the fitted maximal effect; on the % scale 0 is the no-effect control and ±100 the full control effect; nearly all actives have a fitted effect of over 75% in size
Target sequence (Q96KQ7 913-1193 limits assumed): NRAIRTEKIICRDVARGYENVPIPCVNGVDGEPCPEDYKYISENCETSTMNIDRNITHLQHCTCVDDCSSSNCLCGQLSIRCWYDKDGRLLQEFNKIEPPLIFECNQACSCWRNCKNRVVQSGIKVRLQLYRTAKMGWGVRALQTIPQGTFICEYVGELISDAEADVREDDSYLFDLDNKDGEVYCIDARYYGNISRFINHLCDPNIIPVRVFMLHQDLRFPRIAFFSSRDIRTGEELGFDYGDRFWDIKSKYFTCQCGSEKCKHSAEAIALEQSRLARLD
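Quantitative HTS format: methyltransferase activity on a biotin-tagged H3K9 peptide is measured by AlphaScreen, using a rabbit anti-monomethyl-H3K9 antibody with streptavidin donor and anti-IgG acceptor beads. Final levels are 20 nM enzyme, 500 nM peptide, 20 uM SAM; 2 h RT.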
G9a inh-2 = inhibits human G9a histone lysine methyltransferase, hit confirmation | shares compounds with JMJD2A Tudor | G9a H3K9 monomethylation, AlphaScreen, 2 h | Potency, µM, actives largely listed as inhibitors | actives 89% (n = 370) | AID 588344; further: potency means the concentration at half of the fitted maximal effect; nearly all actives have a fitted effect of over 65% in size
RGS4 inh = confirmation of human RGS4 inhibitors; shares compounds with JMJD2A Tudor; RGS4 GAP activity, Transcreener GDP fluorescence polarization; Potency, µM, usual class: inhibitors; actives 80% (n = 25); AID 602388
Target sequence (P49798 whole entry, looked up): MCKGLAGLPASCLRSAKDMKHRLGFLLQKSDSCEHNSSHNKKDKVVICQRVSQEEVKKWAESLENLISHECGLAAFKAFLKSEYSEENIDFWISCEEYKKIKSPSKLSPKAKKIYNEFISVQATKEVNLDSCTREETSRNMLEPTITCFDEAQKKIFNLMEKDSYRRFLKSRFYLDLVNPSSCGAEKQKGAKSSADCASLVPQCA
An asterisk follows results filed as active; ? = inconclusive; nt = no result given; ! = repeats disagree; [ ] = remark or other dose. The call rests on the fitted dose curve; in most records, active means well fitted curve in the direction sought with a large enough effect; inconclusive means small, poorly fitted or top-dose-only effect, or another doubt; inactive means no such curve, though single readings can be large; an effect the other way counts as inactive or inconclusive.

SMILES | TDP1 block | HP1b chromo inh | Sfp PPTase inh | BAZ2B block | JMJD2A Tudor | G9a inh-1 | G9a inh-2 | others
CC1CN(Cc2c(O)ccc3c2oc(=O)c2ccccc23)CC(C)O1 (stereo not drawn) | -14% | ? | 79µM* | 4µM* | 10µM* | 0.45µM* | 0.28*
COc1ccc(Br)cc1CNc1ccc(N2CCOCC2)cc1 | nt | ? | -19% | 28µM* | 40µM* | ? | 3.2*
O=c1oc2ccccc2nc1/C=C(\O)c1ccccc1 | nt | 50% | ? | ? | -4% | nt | nt
CCOc1cccc(CNc2ccc(O)cc2)c1OCc1ccc(Cl)cc1Cl | 4% | ? | 14µM* | ? | -35% | 2.5µM* | 2.5*
Cc1ccc(CNC(=O)CSc2ncccn2)cc1 | 1% | 16% | 12% | -5% | -7% | ? | 22*
O=C(Nc1cccc(N2C(=O)C3CCCCC3C2=O)c1)c1ccccc1 (stereo not drawn) | 0% | 38% | 17% | -1% | -6% | 11% | nt
CC(=O)SCC(Cc1ccccc1)C(=O)NCC(=O)OCc1ccccc1 (stereo not drawn) | 6% | nt | -2% | -4% | nt | 2%[59 µM] | nt
Cc1onc(-c2ccccc2)c1C(=O)Nc1nnc(COc2ccc(Cl)cc2)s1 | -1% | ? | 7.1µM* | -35% | ? | ? | 0.8*
CCN(CC)c1ccc(NC(=O)COC(=O)c2cccs2)cc1 | 9% | -8% | -6% | 45µM* | ? | 1.3µM* | 2.2*
Nc1ccccc1NC(=O)c1ccc(CNC(=O)OCc2cccnc2)cc1 | 10% | nt | 9% | nt | nt | nt | nt
Cc1ccc(NC2CCCN(C(=O)c3cn4cc(Cl)ccc4n3)C2)cc1C (stereo not drawn) | 5% | 24% | 0% | ? | 1% | ? | 32*
CCOC(=O)c1ccc(S(=O)(=O)N2CCN(Cc3cc4c(cc3O)OCO4)CC2)cc1 | 2% | 11% | nt | -34% | -21% | 0.4µM* | 0.89*
O=C(O)c1ccc(S(=O)(=O)N2CCCc3ccccc32)cc1 | nt | 25% | 6% | -10% | 0% | -13% | nt
Cc1ccc(-n2nc3ccc(N)cc3n2)cc1 | 1% | -9% | -2% | -35% | -6% | ? | 0.25*
Nc1nc(N)n(-c2ccccc2)c(=Nc2ccccc2)n1 | nt | 36% | 14% | 0% | 0% | -9% | nt
CCN1CCOC(=O)C1CC(=O)Nc1cc(Cl)ccc1C (stereo not drawn) | 2% | 16% | nt | -22% | -15% | 0.71µM* | 6.3*
Cc1cc(C)c(NC(=O)CS(=O)CC(=O)Nc2ccc(-n3cnnn3)c(C)c2)c(C)c1 (stereo not drawn) | nt | 21% | 2% | 3% | 6% | 64% | nt
COc1cccc2c(Nc3ccccc3C)cc(C)nc12 | 5% | 5% | 0% | -37% | -24% | ? | nt
O=C(CSc1ncn(-c2ccccc2)n1)Nc1nc2ccccc2s1 | 8% | -6% | ? | -5% | 45µM* | ? | 3.6*
CC(C)COC(=O)N1CCCC1C(=O)Nc1nccs1 (stereo not drawn) | 2% | -2% | 7% | -35% | -14% | ? | 13*
O=C(CSc1cccc[n+]1[O-])Nc1ccccc1Oc1ccccc1 | 0% | ? | 40µM* | -21% | 50µM* | 2µM* | 2*
COC(=O)c1ccc(NC(=O)CSc2ccccn2)cc1 | -10% | 13% | -17% | -22% | -1% | ? | nt
CCOc1cccc(CNc2ccc(O)cc2)c1OCc1ccccc1Cl | 8% | ? | -13% | ? | 45µM* | 4.5µM* | 3.2*
CCn1c(SCC(=O)N2CCCC2)nnc1-c1ccc(N)cc1 | 2% | -7% | -10% | 0% | 12%[11.4 µM] | 1.1µM* | 1.6*
CC(C)c1ccc(CN2CCN(C(=O)CSc3nnnn3C3CC3)CC2)cc1 | 1% | 29% | nt | -27% | -22% | 12%[12.7 µM] | nt
SMILES | TDP1 block | HP1b chromo inh | Sfp PPTase inh | BAZ2B block | JMJD2A Tudor | G9a inh-1 | G9a inh-2 | others
COc1ccc([N+](=O)[O-])cc1NC(=O)CSc1nc(C)cc(C)n1 | 8% | 18% | 22µM* | -4% | ? | 2.5µM* | 6.3*
Cc1noc(NS(=O)(=O)c2ccc(NC(=O)C34CC5CC(C3)CC(n3cnc(Cl)n3)(C5)C4)cc2)c1C | -3% | 43% | 7% | -26% | -7%[57.1 µM] | -30%[59 µM] | nt
CN1CCCN(C(=O)c2cccc(Br)c2)CC1 | 2% | 31% | 4% | -2% | -3% | nt | nt
O=C(NCCNC(=O)c1ccccc1F)c1ccccn1 | nt | 6% | 2% | 2% | 1% | ? | nt
O=C1C=C(c2ccc(Cl)c(C(F)(F)F)c2)C[C@@H](c2ccc(Cl)cc2)C1 | 0% | 59% | nt | 2% | -9% | 16%[2.33 µM] | nt
COc1ccc(-c2nc(C)c(CCNC(=O)c3cccs3)s2)cc1 | 7% | 9%[57 µM] | nt | -5% | -23% | 3%[59 µM] | nt
Cc1csc(=Nc2ccc(S(=O)(=O)N3CCOCC3)cc2)n1Cc1ccco1 | 8% | ? | ? | nt | ? | ? | nt
O=C(O)c1cccc(NS(=O)(=O)c2cccc(C(=O)Nc3ccccc3[N+](=O)[O-])c2)c1 | 5% | 21% | -2% | 3% | -9% | 0% | nt
CCOC(=O)C1=C(COC(=O)c2ccc(OC)c(S(=O)(=O)N3CCOCC3)c2)NC(=O)NC1C (stereo not drawn) | nt | 41% | nt | nt | -6% | nt | nt
CCN(CC)c1ccc(NC(=O)CN2CCN(S(=O)(=O)c3cc(Cl)ccc3OC)CC2)cc1 | 16% | ? | -5% | 50µM*! | 40µM* | 8.9µM* | 4*
CCN(CC)c1ccc(NC(=O)Nc2ccc(C(C)=O)cc2)cc1 | 6% | -7% | -17% | -26% | -32%[57.1 µM] | 1.4µM* | 0.32*
CN(C)C1=NC[C@H](Cc2ccccc2)N1CCCC1CCCC1 | nt | 32% | nt | ? | -26% | ? | 2.8*
CCOC(=O)C1CCCN(C(=O)c2cc(-c3ccco3)nc3ccccc23)C1 (stereo not drawn) | nt | 40µM* | nt | nt | 14µM* | nt | nt | RGS4 inh=27*
COc1ccc([C@]23Cc4cc(C#N)ccc4[C@H](O2)c2c(cc(C)n(Cc4ccccc4)c2=O)O3)cc1 | nt | nt | 4% | -1%[22.9 µM] | nt | nt | nt
COC(=O)N[C@@H](/C=C/c1ccccc1)/C(C(=O)OC)=C(\C)NCc1ccccc1 | 2% | nt | -9% | nt | nt | nt | nt
